RBX1-CUL1 inh – human ROC1-CUL1 E3 ligase inhibition; in vitro K48 di-Ub FRET, acceptor:donor ratio, 45 min; P62877+Q13616; AID 1347404; actives 0.6% (n = 140,000); inhibition, % at 10 µM; in the data active = inhibition above about 25%
A number is an active result. The sample as a whole holds a higher share of hits than the screen did.

For O=C(/C=C/c1cccs1)c1ccc2c(c1)OCCO2 the results were RBX1-CUL1 inh inactive.
Screening O=C(N/N=C/c1cc([N+](=O)[O-])ccc1O)c1cnccn1 returned RBX1-CUL1 inh inactive.
`C=CCn1c(SCC(=O)Nc2ccc(C(=O)OC(C)C)cc2)nnc1-c1ccoc1` gave RBX1-CUL1 inh inactive.
`CC#CCN1C(=O)NC(CCc2ccccc2)(C2CCN(Cc3ccco3)CC2)C1=O` (stereo not given) gave RBX1-CUL1 inh inactive.
Screening Cc1cc(/C=C2\SC(=Nc3ccccc3)NC2=O)c(C)n1-c1cc(C(=O)O)cc(C(=O)O)c1 returned RBX1-CUL1 inh 69.
For COc1cccc(-c2[nH]c3c(c2-c2c(-n4cccc4)n(C)c(=O)[nH]c2=O)c(=O)[nH]c(=O)n3C)c1 the results were RBX1-CUL1 inh inactive.
`Cc1ccc(C(=O)O)cc1-n1c(C)ccc1C` gave RBX1-CUL1 inh 96.
`CCCCCC1=NN2C(=N)/C(=C\c3ccc([N+](=O)[O-])o3)C(=O)N=C2S1` gave RBX1-CUL1 inh 101.
For Cc1ccc(C=C2C(=O)N(C3CCCCC3)C(=O)N(C3CCCCC3)C2=O)o1 the results were RBX1-CUL1 inh inactive.
For CN(C)C(=O)c1cncc(-c2cccc(-c3ccn[nH]3)c2)n1 the results were RBX1-CUL1 inh inactive.
`CO[C@H]1[C@H](NC(=O)c2ccccn2)c2ccccc2C12CCN(C(=O)CCc1c(C)noc1C)CC2` gave RBX1-CUL1 inh inactive.
COC(=O)c1ccc(/C=C/C(=O)c2ccc3c(c2)OCCO3)cc1 was read as RBX1-CUL1 inh inactive.
Cc1ccc(C)n1-c1cccc(Cl)c1Cl was read as RBX1-CUL1 inh inactive.
OC1(C(F)(F)F)CC(c2ccccc2)=NN1c1nnc(-c2ccccc2)c(-c2ccccc2)n1 (stereo not given) was read as RBX1-CUL1 inh inactive.
For O=C(c1ccc(Cl)s1)N1CCN(Cc2ccc(F)cc2)CC1 the results were RBX1-CUL1 inh inactive.
Screening O=C(N1CCCC(Nc2ccc3c(c2)OCO3)C1)C1(N2CCCC2)CCCC1 (stereo not given) returned RBX1-CUL1 inh inactive.
Cc1ccc(CSc2nnc(N3C(=O)C(=O)C(C(=O)c4cc5ccccc5o4)C3c3ccc(OCc4ccccc4)cc3)s2)cc1 (stereo not given) was read as RBX1-CUL1 inh 47.
O=C(/C=C/c1cccnc1)c1ccc(F)cc1 was read as RBX1-CUL1 inh 49.
For CN(C)c1cc(N/N=C/c2ccc(-c3ccc(C(=O)O)cc3)o2)nc(N(C)C)n1 the results were RBX1-CUL1 inh 62.
N#Cc1ccc(C2Nc3cccc4cccc(c34)N2)cc1 was read as RBX1-CUL1 inh inactive.
`Cc1cc2c(cc1C)n(N)c(=S)n2C` gave RBX1-CUL1 inh inactive.
Screening O=C1Oc2ccccc2C(=O)C1C(c1ccc(F)cc1)C1C(=O)Oc2ccccc2C1=O (stereo not given) returned RBX1-CUL1 inh inactive.
`Cc1cc(/C=C2/SC(=S)NC2=O)c(C)n1-c1ccccc1` gave RBX1-CUL1 inh inactive.
Cc1[nH]n(-c2ccccc2)c(=O)c1C(c1ccc(C(=O)O)cc1)c1c(C)[nH]n(-c2ccccc2)c1=O was read as RBX1-CUL1 inh inactive.
N=C1/C(=C\c2ccc(OC(=O)c3ccc(F)cc3)c(Cl)c2)C(=O)N=C2SC(c3ccco3)=NN12 was read as RBX1-CUL1 inh inactive.
O=C(/C=C/c1ccco1)CC1(O)C(=O)N(Cc2ccccc2Cl)c2ccccc21 (stereo not given) was read as RBX1-CUL1 inh inactive.
`CN(Cc1cnccn1)c1nc2nonc2nc1N1CCCC1` gave RBX1-CUL1 inh inactive.
`Cc1ccc(S(=O)(=O)Nc2ccc(NC(=O)c3cc(-c4ccccc4Cl)nc4ccccc34)cc2)cc1` gave RBX1-CUL1 inh inactive.
`CC1(C)CC2C=C(C#N)C(=N)N=C2CO1` (stereo not given) gave RBX1-CUL1 inh inactive.
Screening COc1ccc(C(=O)Oc2ccc(C(c3c(C)[nH][nH]c3=O)c3c(C)[nH][nH]c3=O)cc2OC)cc1 returned RBX1-CUL1 inh inactive.
`CCN1CCN(CC(O)COc2cccc(CNCCN3CCOC3=O)c2)CC1` (stereo not given) gave RBX1-CUL1 inh inactive.
For COc1cc(/C=c2\sc3n(c2=O)C(c2ccccc2)C2=C(N=3)c3ccccc3CC2)cc(OC)c1O (stereo not given) the results were RBX1-CUL1 inh inactive.
For Cc1cc(C(=O)O)ccc1-c1ccc(/C=C2/SC(=O)N(C(C)C)C2=O)o1 the results were RBX1-CUL1 inh 64.
COCCN1C(=O)CC(CC(=O)N2CCCC(c3nc4ccccc4o3)C2)(c2ccccc2F)C1=O (stereo not given) was read as RBX1-CUL1 inh inactive.
Cc1ccc(NC(=O)CN2C(=O)c3ccc4c5c(ccc(c35)C2=O)CC4)cc1 was read as RBX1-CUL1 inh 38.
CCOC(=O)c1nn(-c2ccc3c(c2)OCCO3)cc1O was read as RBX1-CUL1 inh inactive.
`O=C(/C=C/c1ccccc1)Nc1c2c(nc3c1CCC3)CCC2` gave RBX1-CUL1 inh inactive.
Screening CN(Cc1ccsc1)C(=O)Nc1nnc(-c2ccccc2)s1 returned RBX1-CUL1 inh inactive.
O=c1[nH]cccc1-c1ccc[nH]c1=O was read as RBX1-CUL1 inh inactive.
O=C1NN(c2cccc(Br)c2)C(=O)/C1=C\c1cccc(OC(=O)c2cccs2)c1 was read as RBX1-CUL1 inh 87.
`CC1CCCc2sc3[nH]c(=S)n(-c4ccccc4)c(=O)c3c21` (stereo not given) gave RBX1-CUL1 inh inactive.
COc1ccc(-c2nc3cnc4ccccc4c3o2)cc1 was read as RBX1-CUL1 inh inactive.
Screening Nc1cc(S(=O)(=O)c2ccccc2)c(N)c2c1C(=O)c1ccccc1C2=O returned RBX1-CUL1 inh inactive.
COc1ccc(C(=O)Nc2nnc(SCC(=O)Nc3ccc(F)cc3)s2)cc1OC was read as RBX1-CUL1 inh inactive.
CC1(C)CC(=O)C2=C(C1)N(c1ccc(Cl)cc1)C(=O)C(c1ccccc1)C2=O (stereo not given) was read as RBX1-CUL1 inh inactive.
`COC(=O)c1c(C)sc(-c2c(-c3ccc4c(c3)OCCO4)[nH]c3[nH]c(=O)[nH]c(=O)c23)c1O` gave RBX1-CUL1 inh inactive.
Screening CCOC(=O)c1ccc(N2NC(=O)/C(=C/c3ccc(-c4ccc(Br)cc4C(=O)O)o3)C2=O)cc1 returned RBX1-CUL1 inh 98.
`CC(C)(C)C1(O)CC(C(F)(F)F)=NN1C(=O)Cc1ccccc1` (stereo not given) gave RBX1-CUL1 inh inactive.
For Cc1ccc(N2NC(=O)/C(=C\c3ccc(N(C)C)c(Br)c3)C2=O)cc1Cl the results were RBX1-CUL1 inh inactive.
`COc1cc(CNc2ccc(N3CCCCC3)cc2)cc(Cl)c1OCc1cccs1` gave RBX1-CUL1 inh inactive.
`Cc1ccc(-c2ccccc2)n1-c1ccc(C(=O)O)cc1` gave RBX1-CUL1 inh inactive.
`Clc1ccc(Cl)c(-c2nn3c(-c4ccccn4)nnc3s2)c1` gave RBX1-CUL1 inh inactive.
COc1cc(C2C(C(=O)c3cc4ccccc4o3)C(=O)C(=O)N2c2nnc(C)s2)ccc1OCc1ccccc1 (stereo not given) was read as RBX1-CUL1 inh 65.
`COc1ccc(N2Cc3cc(C)c(C)cc3C2)c(OC)c1` gave RBX1-CUL1 inh inactive.
Cc1ccccc1NC(=O)c1c(C)nc(SCC(=O)c2ccc(O)c(O)c2)c(C#N)c1-c1cccnc1 was read as RBX1-CUL1 inh 28.
`CC(C)(C)NC(=O)[C@@H]1CCCN1C(=O)OC(C)(C)C` gave RBX1-CUL1 inh inactive.
CCCNC(=O)[C@H]1C[C@@](CC(C)C)(C(=O)OC)N(C)[C@H]1c1cccnc1 was read as RBX1-CUL1 inh inactive.
Screening CCOC(=O)c1ccc(NC(=O)CN2C(=O)S/C(=C/C(C)=C/c3ccccc3)C2=O)cc1 returned RBX1-CUL1 inh inactive.
For COc1ccc(CNC(=O)CSc2ncc3c(n2)-c2cc(Cl)ccc2N(Cc2ccccc2)S3(=O)=O)cc1 the results were RBX1-CUL1 inh inactive.
For C=C(C)COc1cc2c(C(=O)OCCOC)c(C)oc2cc1Br the results were RBX1-CUL1 inh inactive.
